# Data published in PubChem BioAssay (EPA / NIEHS).
# Results filed as inconclusive are left out. The source made the active and inactive calls. How the source made its calls: active means hit-call score of the fitted dose curve at least 0.9, where 1 is the maximum; inconclusive means response in the unintended direction; inactive means score below 0.9.
# Tests used:
# [1] = target: Muscarinic acetylcholine receptor M1 (Homo sapiens) (UniProt P11229); assay: NVS_GPCR_hM1: NovaScreen (NVS) G Protein-Coupled Receptor Assay for human Muscarinic, M1 Receptor (AID 2283270)
# Muscarinic acetylcholine receptor M1 (Homo sapiens), sequence (P11229 whole entry, looked up): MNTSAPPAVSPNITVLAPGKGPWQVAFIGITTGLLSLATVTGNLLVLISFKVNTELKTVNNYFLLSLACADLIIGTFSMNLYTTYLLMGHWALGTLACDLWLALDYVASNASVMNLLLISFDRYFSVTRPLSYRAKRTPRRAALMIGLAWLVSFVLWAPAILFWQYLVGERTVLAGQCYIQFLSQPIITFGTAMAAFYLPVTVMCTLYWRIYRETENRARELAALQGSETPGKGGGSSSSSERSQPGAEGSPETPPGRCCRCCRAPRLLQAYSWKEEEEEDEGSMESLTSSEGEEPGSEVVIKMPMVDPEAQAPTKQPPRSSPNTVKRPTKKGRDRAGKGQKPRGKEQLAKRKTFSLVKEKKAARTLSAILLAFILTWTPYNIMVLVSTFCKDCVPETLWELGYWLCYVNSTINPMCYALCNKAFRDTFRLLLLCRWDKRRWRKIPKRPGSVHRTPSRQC
# Procedure, shortened: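 Actives from a duplicate 25 uM single-point screen were retested in concentration series. Binding measured as displacement of a radioligand from CHO-derived receptor preparation, 1 h incubation, filtration and scintillation counting, analysed as signal loss against DMSO.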
# [2] = target: Muscarinic acetylcholine receptor M3 (Homo sapiens) (UniProt P20309); assay: NVS_GPCR_hM3: NovaScreen (NVS) G Protein-Coupled Receptor Assay for human Muscarinic, M3 Receptor (AID 2283272)
# Muscarinic acetylcholine receptor M3 (Homo sapiens), sequence (P20309 whole entry, looked up): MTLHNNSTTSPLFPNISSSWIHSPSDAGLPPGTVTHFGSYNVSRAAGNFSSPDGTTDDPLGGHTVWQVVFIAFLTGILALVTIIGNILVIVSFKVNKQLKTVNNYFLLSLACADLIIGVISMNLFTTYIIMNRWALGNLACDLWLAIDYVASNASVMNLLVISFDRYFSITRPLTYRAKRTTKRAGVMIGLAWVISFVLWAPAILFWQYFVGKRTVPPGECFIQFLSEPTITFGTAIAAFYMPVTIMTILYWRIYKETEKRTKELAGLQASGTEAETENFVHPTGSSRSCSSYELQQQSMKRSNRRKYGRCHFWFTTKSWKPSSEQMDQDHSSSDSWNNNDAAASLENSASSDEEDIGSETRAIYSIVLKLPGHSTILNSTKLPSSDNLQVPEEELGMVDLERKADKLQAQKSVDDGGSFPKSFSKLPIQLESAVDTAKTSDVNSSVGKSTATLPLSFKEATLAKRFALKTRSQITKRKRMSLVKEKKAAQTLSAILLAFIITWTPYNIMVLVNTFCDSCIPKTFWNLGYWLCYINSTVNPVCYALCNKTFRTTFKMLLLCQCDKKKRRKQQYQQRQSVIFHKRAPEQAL
# Procedure, shortened: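 Radioligand displacement binding on human M3 receptor in CHO-derived membranes, 1 h incubation, filter-based scintillation counting. Primary screen in duplicate at 25 uM; actives followed up in concentration series; loss of signal versus DMSO.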
# [3] = target: Muscarinic acetylcholine receptor M2 (Homo sapiens) (UniProt P08172); assay: NVS_GPCR_hM2: NovaScreen (NVS) G Protein-Coupled Receptor Assay for human Muscarinic, M2 Receptor (AID 2283273)
# Muscarinic acetylcholine receptor M2 (Homo sapiens), sequence (P08172 whole entry, looked up): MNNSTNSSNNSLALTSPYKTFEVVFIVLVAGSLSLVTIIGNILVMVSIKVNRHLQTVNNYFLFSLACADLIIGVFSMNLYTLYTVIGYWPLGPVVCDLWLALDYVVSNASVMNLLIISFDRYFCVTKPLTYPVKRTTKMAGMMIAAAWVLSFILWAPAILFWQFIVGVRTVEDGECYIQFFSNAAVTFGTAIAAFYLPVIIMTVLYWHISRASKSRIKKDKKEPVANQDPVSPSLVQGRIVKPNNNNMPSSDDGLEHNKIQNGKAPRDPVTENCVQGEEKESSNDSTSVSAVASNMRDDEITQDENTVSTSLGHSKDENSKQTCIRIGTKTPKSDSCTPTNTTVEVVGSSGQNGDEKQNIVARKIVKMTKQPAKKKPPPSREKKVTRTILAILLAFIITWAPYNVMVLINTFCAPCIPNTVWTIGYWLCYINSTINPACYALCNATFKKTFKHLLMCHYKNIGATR
# Procedure, shortened: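 CHO-expressed human M2 receptor preparation, competitive displacement of a radioligand read by filter-based scintillation counting after 1 h. Single 25 uM duplicate screen, then concentration-response follow-up of actives; DMSO baseline.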
# [4] = target: human Muscarinic, M4 Receptor, CHRM4 (gene 1132) (UniProt P08173); assay: NVS_GPCR_hM4: NovaScreen (NVS) G Protein-Coupled Receptor Assay for human Muscarinic, M4 Receptor (AID 2283274)
# human Muscarinic, M4 Receptor, CHRM4 (gene 1132), sequence (P08173 whole entry, looked up): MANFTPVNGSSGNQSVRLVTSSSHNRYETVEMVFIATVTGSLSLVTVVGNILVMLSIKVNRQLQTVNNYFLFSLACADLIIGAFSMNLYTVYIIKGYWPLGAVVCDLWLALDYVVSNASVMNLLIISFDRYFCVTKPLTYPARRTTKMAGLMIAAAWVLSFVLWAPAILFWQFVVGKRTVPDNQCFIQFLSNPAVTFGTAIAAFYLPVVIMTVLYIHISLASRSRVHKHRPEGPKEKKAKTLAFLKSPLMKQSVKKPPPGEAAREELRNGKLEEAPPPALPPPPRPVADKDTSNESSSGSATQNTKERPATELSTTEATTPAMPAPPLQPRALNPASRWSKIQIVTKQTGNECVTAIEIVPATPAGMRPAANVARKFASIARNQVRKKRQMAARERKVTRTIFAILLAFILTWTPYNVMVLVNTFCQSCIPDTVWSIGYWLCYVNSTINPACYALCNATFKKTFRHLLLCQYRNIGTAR
# Procedure, shortened: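 Filter-based scintillation counting of radioligand bound to CHO-expressed human M4 preparations after 1 h; loss of signal fitted versus DMSO. Initial duplicate testing at 25 uM, concentration-response follow-up for actives.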
# [5] = target: human Neurotensin Receptor (NTS), NTSR1 (gene 4923) (UniProt P30989); assay: NVS_GPCR_hNTS: NovaScreen (NVS) G Protein-Coupled Receptor Assay for human Neurotensin Receptor (NTS) (AID 2283279)
# Procedure, shortened: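 Compounds competed with a radiolabelled ligand for binding to CHO-derived human neurotensin receptor; bound signal counted after filtration, 1 h. Screened first at a single concentration of 25 uM in duplicate, then concentration series to 50 uM maximum for actives.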
# [6] = target: human Adrenergic, Alpha 2c Receptor (Adra2C), ADRA2C (gene 152) (UniProt P18825); assay: NVS_GPCR_hAdra2C: NovaScreen (NVS) G Protein-Coupled Receptor Assay for human Adrenergic, Alpha 2c Receptor (Adra2C) (AID 2283259)
# Procedure, shortened: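 Screened first in duplicate at 25 uM, with actives then run as concentration series. Membranes from Sf9 cells were exposed for 1 h, and displacement of radioligand was counted after filtration, using DMSO as baseline.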
# [7] = target: Beta-2 adrenergic receptor (Homo sapiens) (UniProt P07550); assay: NVS_GPCR_hAdrb2: NovaScreen (NVS) G Protein-Coupled Receptor Assay for human Adrenergic, Beta 2 Receptor (Adrb2) (AID 2283261)
# Beta-2 adrenergic receptor (Homo sapiens), sequence (P07550 whole entry, looked up): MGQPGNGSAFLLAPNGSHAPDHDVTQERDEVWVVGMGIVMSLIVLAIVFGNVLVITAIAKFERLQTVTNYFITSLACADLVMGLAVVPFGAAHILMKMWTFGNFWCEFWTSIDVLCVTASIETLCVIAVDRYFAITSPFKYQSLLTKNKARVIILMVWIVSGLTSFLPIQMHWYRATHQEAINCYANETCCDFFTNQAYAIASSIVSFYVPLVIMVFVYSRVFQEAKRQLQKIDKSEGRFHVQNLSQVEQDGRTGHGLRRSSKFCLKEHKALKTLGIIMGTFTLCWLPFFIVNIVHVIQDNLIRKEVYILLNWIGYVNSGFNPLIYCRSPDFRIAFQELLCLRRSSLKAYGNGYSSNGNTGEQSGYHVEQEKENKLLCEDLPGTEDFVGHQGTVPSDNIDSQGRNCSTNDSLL
# Procedure, shortened: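 Compounds screened in duplicate at 25 uM, then actives in concentration series. Human beta-2 receptor from CHO material, cell-free; radioligand displacement after 1 h measured by filtration and scintillation against DMSO baseline.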
# [8] = target: human Dopamine Receptor D2 (DRD2), DRD2 (gene 1813) (UniProt P14416); assay: NVS_GPCR_hDRD2s: NovaScreen (NVS) G Protein-Coupled Receptor Assay for human Dopamine Receptor D2 (DRD2) (AID 2283266)
# human Dopamine Receptor D2 (DRD2), DRD2 (gene 1813), sequence (P14416 whole entry, looked up): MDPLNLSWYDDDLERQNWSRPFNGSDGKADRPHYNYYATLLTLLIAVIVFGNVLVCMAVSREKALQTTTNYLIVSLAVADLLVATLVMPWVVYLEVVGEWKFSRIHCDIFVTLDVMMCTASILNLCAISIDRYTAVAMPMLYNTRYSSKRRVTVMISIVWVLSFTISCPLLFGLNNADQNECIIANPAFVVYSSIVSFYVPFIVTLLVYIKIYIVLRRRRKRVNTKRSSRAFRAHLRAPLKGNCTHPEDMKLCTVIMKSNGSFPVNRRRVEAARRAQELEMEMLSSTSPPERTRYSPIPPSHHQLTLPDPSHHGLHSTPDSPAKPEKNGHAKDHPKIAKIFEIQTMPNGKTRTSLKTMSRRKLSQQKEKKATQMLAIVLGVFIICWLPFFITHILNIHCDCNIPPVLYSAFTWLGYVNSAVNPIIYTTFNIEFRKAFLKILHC
# Procedure, shortened: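 Test compound (25 uM, duplicate in the primary screen; concentration series at follow-up) competed with radioligand for human DRD2 in CHO-derived membrane protein. Filter-based scintillation counting was done 1.5 hours after dosing, with loss of signal analysed against DMSO.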
# [9] = target: human Histamine 1 Receptor (H1), HRH1 (gene 3269) (UniProt P35367); assay: NVS_GPCR_hH1: NovaScreen (NVS) G Protein-Coupled Receptor Assay for human Histamine 1 Receptor (H1) (AID 2283268)
# Procedure, shortened: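 Filter-based scintillation detection of radioligand binding to human H1, 1 h incubation; chemicals screened in duplicate at 25 uM, then concentration-response; signal loss relative to DMSO taken as activity.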
# [10] = target: D(1A) dopamine receptor (Homo sapiens) (UniProt P21728); assay: NVS_GPCR_hDRD1: NovaScreen (NVS) G Protein-Coupled Receptor Assay for human Dopamine Receptor D1 (DRD1) (AID 2283269)
# Procedure, shortened: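 HEK293-derived receptor preparation; radioligand competitive displacement; 1 h; filtration + scintillation counting. DMSO = negative control/baseline. Primary: 25 uM, duplicate; secondary: concentration–response for actives.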
# [11] = target: Muscarinic acetylcholine receptor M5 (Homo sapiens) (UniProt P08912); assay: NVS_GPCR_hM5: NovaScreen (NVS) G Protein-Coupled Receptor Assay for human Muscarinic, M5 Receptor (AID 2283275)
# Muscarinic acetylcholine receptor M5 (Homo sapiens), sequence (P08912 whole entry, looked up): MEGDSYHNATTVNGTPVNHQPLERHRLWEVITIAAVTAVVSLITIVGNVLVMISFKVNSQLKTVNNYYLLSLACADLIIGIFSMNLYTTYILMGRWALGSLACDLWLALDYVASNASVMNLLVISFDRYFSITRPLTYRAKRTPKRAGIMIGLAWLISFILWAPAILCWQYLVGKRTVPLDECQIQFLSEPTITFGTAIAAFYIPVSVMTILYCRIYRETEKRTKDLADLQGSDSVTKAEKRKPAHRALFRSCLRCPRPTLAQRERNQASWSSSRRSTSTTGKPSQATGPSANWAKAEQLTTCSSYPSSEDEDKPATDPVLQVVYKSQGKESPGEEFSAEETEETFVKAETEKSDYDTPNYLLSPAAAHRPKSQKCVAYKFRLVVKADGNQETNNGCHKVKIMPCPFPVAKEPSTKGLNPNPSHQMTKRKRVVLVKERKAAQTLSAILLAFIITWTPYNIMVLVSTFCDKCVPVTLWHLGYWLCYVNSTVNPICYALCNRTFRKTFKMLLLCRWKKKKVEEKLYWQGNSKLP
# Procedure, shortened: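 Chemicals passing a primary duplicate screen at 25 uM were run as singleton concentration series, maximum 50 uM. Displacement of a specific radioligand from CHO-extracted receptor was read by filter scintillation after 1 h, relative to DMSO.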
# [12] = target: human Neurokinin, NK2 Receptor, TACR2 (gene 6865) (UniProt P21452); assay: NVS_GPCR_hNK2: NovaScreen (NVS) G Protein-Coupled Receptor Assay for human Neurokinin, NK2 Receptor (AID 2283278);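 further: actives reduce bound radioligand signal relative to DMSO baseline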
# human Neurokinin, NK2 Receptor, TACR2 (gene 6865), sequence (P21452 whole entry, looked up): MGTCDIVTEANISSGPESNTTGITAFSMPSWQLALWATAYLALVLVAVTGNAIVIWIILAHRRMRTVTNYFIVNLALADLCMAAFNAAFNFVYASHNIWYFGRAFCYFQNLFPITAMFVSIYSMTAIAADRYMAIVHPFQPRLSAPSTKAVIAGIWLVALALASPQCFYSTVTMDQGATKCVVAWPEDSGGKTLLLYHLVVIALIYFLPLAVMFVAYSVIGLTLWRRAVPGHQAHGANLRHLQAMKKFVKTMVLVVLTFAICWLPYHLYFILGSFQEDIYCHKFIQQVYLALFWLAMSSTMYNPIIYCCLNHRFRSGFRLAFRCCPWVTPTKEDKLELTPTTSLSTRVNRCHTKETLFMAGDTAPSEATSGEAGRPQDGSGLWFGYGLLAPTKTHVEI
# Procedure, shortened: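 Filter-based scintillation counting measured radioligand bound to receptor extracted from CHO cells, 4 hours after compound addition. Chemicals screened first at 25 uM in duplicate, with actives retested in concentration series relative to DMSO.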
# [13] = target: human Adrenergic, Beta 3 Receptor (Adrb3), ADRB3 (gene 155) (UniProt P13945); assay: NVS_GPCR_hAdrb3: NovaScreen (NVS) G Protein-Coupled Receptor Assay for human Adrenergic, Beta 3 Receptor (Adrb3) (AID 2283262)
# human Adrenergic, Beta 3 Receptor (Adrb3), ADRB3 (gene 155), sequence (P13945 whole entry, looked up): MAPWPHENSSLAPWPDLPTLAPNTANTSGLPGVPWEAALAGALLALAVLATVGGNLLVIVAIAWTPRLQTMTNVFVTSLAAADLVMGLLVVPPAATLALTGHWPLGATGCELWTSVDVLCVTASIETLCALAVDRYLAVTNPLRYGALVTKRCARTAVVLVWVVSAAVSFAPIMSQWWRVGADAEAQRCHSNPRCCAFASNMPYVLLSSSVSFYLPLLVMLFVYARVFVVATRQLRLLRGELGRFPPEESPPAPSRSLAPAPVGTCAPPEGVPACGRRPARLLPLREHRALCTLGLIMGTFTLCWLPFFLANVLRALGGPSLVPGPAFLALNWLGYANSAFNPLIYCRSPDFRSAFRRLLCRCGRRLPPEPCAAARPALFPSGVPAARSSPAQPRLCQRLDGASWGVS
# Procedure, shortened: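 A cell-free filter binding assay read by scintillation counting, with displacement of a specific radioligand measured after 1 hour. The receptor source was SK-N-MC extracts (cells pretreated with isoproterenol and 8-bromo-cAMP). Compounds were first tested at 25 uM in duplicate and then in concentration series.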
# [14] = target: human Endothelin Receptor Type B (ETB), EDNRB (gene 1910) (UniProt P24530); assay: NVS_GPCR_hETB: NovaScreen (NVS) G Protein-Coupled Receptor Assay for human Endothelin Receptor Type B (ETB) (AID 2283267)
# Procedure, shortened: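 Filter-based scintillation readout of radioligand displacement, 4 h, using membranes from human astrocytoma cells. Actives from a 25 uM duplicate screen were retested in concentration-response (top 50 uM) relative to DMSO baseline.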
# [15] = target: human Neuropeptide Receptor Y1 (NPY1), NPY1R (gene 4886) (UniProt P25929); assay: NVS_GPCR_hNPY1: NovaScreen (NVS) G Protein-Coupled Receptor Assay for human Neuropeptide Receptor Y1 (NPY1) (AID 2283276)
# Procedure, shortened: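 Displacement of specific radioligand from NPY1 receptor of SK-N-MC origin, read by filtration and scintillation after 1 h. Compounds first tested at 25 uM in duplicate, then actives in concentration series; signal loss relative to DMSO.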
# [16] = target: human Dopamine Receptor D4.4 (DRD4.4), DRD4 (gene 1815) (UniProt P21917); assay: NVS_GPCR_hDRD4.4: NovaScreen (NVS) G Protein-Coupled Receptor Assay for human Dopamine Receptor D4.4 (DRD4.4) (AID 2283264)
# human Dopamine Receptor D4.4 (DRD4.4), DRD4 (gene 1815), sequence (P21917 whole entry, looked up): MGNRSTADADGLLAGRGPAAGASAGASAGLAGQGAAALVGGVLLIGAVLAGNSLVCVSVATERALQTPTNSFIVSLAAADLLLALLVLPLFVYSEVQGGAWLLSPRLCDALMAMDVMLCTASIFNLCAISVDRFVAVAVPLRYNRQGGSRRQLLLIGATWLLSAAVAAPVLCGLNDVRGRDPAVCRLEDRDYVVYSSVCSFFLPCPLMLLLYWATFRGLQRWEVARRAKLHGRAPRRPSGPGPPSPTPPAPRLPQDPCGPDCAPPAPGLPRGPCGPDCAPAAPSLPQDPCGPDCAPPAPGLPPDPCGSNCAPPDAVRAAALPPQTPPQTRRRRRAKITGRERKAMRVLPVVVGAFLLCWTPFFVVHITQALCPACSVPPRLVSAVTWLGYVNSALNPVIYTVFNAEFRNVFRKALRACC
# Procedure, shortened: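 Filter-binding assay with a tritiated or iodinated ligand, cell-free receptor prepared from CHO, 1 hour. Loss of bound radioactivity versus DMSO; single 25 uM duplicate screen, then concentration-response for actives.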
# [17] = target: human Leukotriene B4 Receptor 1 (LTB4-BLT1), LTB4R (gene 1241) (UniProt Q15722); assay: NVS_GPCR_hLTB4_BLT1: NovaScreen (NVS) G Protein-Coupled Receptor Assay for human Leukotriene B4 Receptor 1 (LTB4-BLT1) (AID 2283271)
# human Leukotriene B4 Receptor 1 (LTB4-BLT1), LTB4R (gene 1241), sequence (Q15722 whole entry, looked up): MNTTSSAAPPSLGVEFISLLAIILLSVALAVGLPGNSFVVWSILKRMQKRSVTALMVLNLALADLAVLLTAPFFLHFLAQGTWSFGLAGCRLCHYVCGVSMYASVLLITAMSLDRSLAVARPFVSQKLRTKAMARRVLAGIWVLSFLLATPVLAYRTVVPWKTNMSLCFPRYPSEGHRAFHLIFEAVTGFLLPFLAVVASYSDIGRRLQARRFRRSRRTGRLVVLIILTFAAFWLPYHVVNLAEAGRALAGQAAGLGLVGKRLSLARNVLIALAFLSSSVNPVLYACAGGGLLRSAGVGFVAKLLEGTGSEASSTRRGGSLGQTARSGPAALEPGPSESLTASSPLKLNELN
# Procedure, shortened: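 Cell-free human neutrophil receptor preparation, 1 h exposure, radioligand binding read by filter scintillation counting. Single 25 uM duplicate screen, then concentration series topping at 50 uM; binding loss scored against DMSO baseline.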
compound,measurement,setting,value
CCCCCCCC(=O)O,outcome,[1],inactive
same,outcome,[2],inactive
same,outcome,[3],inactive
same,AC50,[4],6.66 µM (active)
CC(C)(C)CC(C)(C)c1ccc(O)c(-n2nc3ccccc3n2)c1,AC50,[5],19.4 µM (active)
CCN(CC)CCNc1ccc(CNC=O)c2sc3ccc(OC)cc3c(=O)c12,AC50,[6],14.6 µM (active)
same,AC50,[7],28.3 µM (active)
same,AC50,[8],18.8 µM (active)
same,AC50,[9],7.5 µM (active)
same,AC50,[10],7.31 µM (active)
same,AC50,[1],4.7 µM (active)
same,AC50,[2],8.94 µM (active)
same,AC50,[3],11.7 µM (active)
same,AC50,[4],8.13 µM (active)
same,AC50,[11],7.21 µM (active)
Nc1cccc2c(N)cccc12,outcome,[12],inactive
CC(=O)CC(C)(C)O,outcome,[13],inactive
same,outcome,[14],inactive
Oc1cccc(O)c1,outcome,[15],inactive
O=C(OCCOCCOC(=O)c1ccccc1)c1ccccc1,outcome,[11],inactive
same,outcome,[12],inactive
CCC(=C(c1ccc(O)cc1)c1ccc(OCCN(C)C)cc1)c1ccccc1,AC50,[6],4.42 µM (active)
same,outcome,[16],inactive
same,AC50,[8],0.647 µM (active)
same,AC50,[10],1.71 µM (active)
same,outcome,[3],inactive
same,AC50,[11],2.52 µM (active)
CCCOc1sc(C(=O)N2CCC(c3cc(CN)ccc3F)CC2)c(C)c1Br,AC50,[6],8.34 µM (active)
same,AC50,[7],7.53 µM (active)
same,AC50,[13],33.5 µM (active)
same,AC50,[16],16.9 µM (active)
same,AC50,[8],9.42 µM (active)
same,AC50,[9],18.2 µM (active)
same,AC50,[10],3.56 µM (active)
same,AC50,[1],8.67 µM (active)
same,AC50,[2],11.3 µM (active)
same,AC50,[3],12.2 µM (active)
same,AC50,[4],11.1 µM (active)
same,AC50,[11],4.84 µM (active)
same,AC50,[15],13.5 µM (active)
same,AC50,[12],7.85 µM (active)
COc1ccc([N+](=O)[O-])cc1N,AC50,[8],7.93 µM (active)
c1ccc2cc3c(ccc4ccccc43)cc2c1,AC50,[16],35.5 µM (active)
CN1CCN(c2ccccc2/C=C2\SCCN(c3ccc(Cl)c(Cl)c3)C2=O)CC1,AC50,[7],0.199 µM (active)
same,AC50,[12],6.97 µM (active)
O=c1c(-c2ccc(O)cc2)coc2cc(O)ccc12,outcome,[17],inactive
CC(=O)NC1(c2cccc(F)c2)CCN(CC[C@@]2(c3ccc(Cl)c(Cl)c3)CN(c3ccccc3)C(=O)CO2)CC1,AC50,[13],34.2 µM (active)
same,AC50,[16],13.2 µM (active)
same,AC50,[8],11 µM (active)
same,AC50,[10],14.8 µM (active)
same,AC50,[3],8.68 µM (active)
same,AC50,[4],13.9 µM (active)
same,AC50,[11],10.6 µM (active)
same,AC50,[12],0.00268 µM (active)
